The entries come from a sample that favours hits as a whole.
ST2 inh = blocks human ST2 binding to IL-33. AID 1259354. inhibition, % for hits at 17 µM. Q01638. 78,000 tested, 2.3% active. AlphaLISA ST2-Fc/biotin-IL-33 interaction, 1 h; in the data active = inhibition above about 30%
Large screens that a line does not name were inactive.

Cc1ccc(NC(=O)CN2N=NC3C(=O)N(c4ccc(F)cc4)C(=O)C32)cc1C (stereo not drawn)	none
N#Cc1nc(COc2ccccc2F)oc1N1CCCCC1	ST2 inh 53%
COc1ccc(/C=C2\C=C(c3ccc(Br)cc3)OC2=O)cc1[N+](=O)[O-]	none
CN1C[C@@H](NC(=O)CCC(=O)O)C[C@H]1c1nc(-c2ccccc2)no1	none
CC(C)(C)CC(=O)Nc1ccccc1[N+](=O)[O-]	none
N#Cc1nc(COc2ccccc2Cl)oc1N1CCCC1	ST2 inh 73%
CCC(=O)Nc1ncc(-c2ccccc2)s1	none
O=C(c1csc(-c2cccnc2)n1)N1C[C@@H]2[C@@H]3CC[C@@H](C3)[C@@H]2C1	none
CCN(CC)CCNC(=O)CN1C(=O)/C(=C\c2ccc(C(F)(F)F)cc2)Sc2ccccc21	ST2 inh 37%
COc1ccc(-c2nn(-c3ccccc3C)cc2CNCCN2CCOC2=O)cc1F	none
CC(C)Cc1ncc2c(n1)CN(C(=O)CC1C(=O)NCCN1C(C)C)C2 (stereo not drawn)	none
CCNC(=O)N[C@H]1CC[C@]2(C)CC[C@@H]([C@H](C)C(=O)NCc3cccs3)[C@H](O)[C@H]2[C@@H]1C	none
O=C(c1ccc(S(=O)(=O)N2CCCC2)cc1)N1CCN=C1SCc1cccc(Cl)c1	none
CCOc1ccc(/C=C2\SC(=O)N(CC(=O)N3CCOCC3)C2=O)cc1OCC	none
CCOc1c(O)ccc(/C=C2\C(=O)Nc3ccc(Br)cc32)c1[N+](=O)[O-]	none
Cc1[nH]nc(-c2ccccc2)c1Br	none
CC[C@H]1CN(C(=O)NC(C)C)CC[C@H]1CC(=O)NCc1cccc2ccccc12	none
COc1ccc(C2CC(c3ccccc3)=NN2C(=O)c2ccc(F)cc2)cc1 (stereo not drawn)	none
O=C(NC[C@H]1O[C@@H](CO)[C@@H](O)[C@H]1N1CCCC1)c1ccco1	none
Brc1ccc(Nc2nc(-c3ccccn3)cs2)cc1	none
CC(C)CCNS(=O)(=O)c1ccc2c(c1)C(=O)c1cc(S(=O)(=O)NCCC(C)C)ccc1-2	ST2 inh 36.0%
CC(=O)Nc1c(C(=O)Nc2ccc(F)cc2)oc2ccccc12	none
Cc1nn(CCCC(=O)Nc2ccccc2C(F)(F)F)c(C)c1[N+](=O)[O-]	none
CCOC(=O)C1CCCN(C(=O)c2cn(C)c(=O)c3cc(OC)c(OC)cc23)C1 (stereo not drawn)	ST2 inh 35%
O=C(/C=C(/c1ccccc1)N1CCCCC1)c1ccc([N+](=O)[O-])cc1	ST2 inh 38.0%
CC1=C(C(=O)Nc2ccccc2)C(c2cccnc2)n2nc(SCc3ccccc3)nc2N1 (stereo not drawn)	none
Cc1cccc(C)c1NC(=O)c1ccco1	none
N#CSC(C#N)Cc1ccc([N+](=O)[O-])cc1 (stereo not drawn)	ST2 inh 51%
O[C@@H]1C[C@@H](c2nc(-c3cccnc3)no2)N(Cc2ccccc2)C1	none
CCc1ccccc1NC(=O)c1sc2ccccc2c1Cl	none
COc1ccc(OC)c(NC(=O)c2cnn3c(C(F)(F)F)cc(-c4ccco4)nc23)c1	none
Cc1ccc(C(N)=NC(=NS(=O)(=O)c2ccccc2)c2ccccc2)cc1	none
Cc1ccc(F)c(CN2CCC(Cn3cc(CNC(N)=O)nn3)CC2)c1	none
CN(Cc1ccco1)C(=O)CN1N=C(c2ccccc2)CCC1=O	none
CCc1ccc(N2CSC3=C(C#N)C(c4ccc(OC)cc4)CC(=O)N3C2)cc1 (stereo not drawn)	none
CCN(CC)c1ccc(C=Nc2cc(Cl)ccc2O)c(O)c1	none
O=C(c1ccc2c(c1)C1C=CCC1C(c1cccc([N+](=O)[O-])c1)N2)N1CCCCC1 (stereo not drawn)	ST2 inh 38%
C/C(=C\c1ccccc1)c1nc2ccc([N+](=O)[O-])cc2[nH]1	none
COc1ccc(OCC(=O)O)cc1	none
O=C(c1ccc([N+](=O)[O-])cc1)N1CCN(c2ccccn2)CC1	none
O=C(Nc1ccc([C@@H](O)[C@H]2COCC(=O)N2Cc2ccc(C(F)(F)F)cc2)cc1)c1ccc(F)cc1	none
CC(=O)n1cc(/C=C2\N=C(c3cccc(C)c3)OC2=O)c2cc(Br)ccc21	none
Cc1nc2c(c(N3CCC(C(O)CCc4ccccc4)CC3)n1)CNC2 (stereo not drawn)	none
Cc1noc(C)c1-c1ccc(Cl)c(Cl)c1	ST2 inh 49%
O[C@@H]1C[C@@H](c2nc(-c3ccc(C(F)(F)F)cc3)no2)N(Cc2ccc(-c3ccccn3)cc2)C1	none
CCn1cc(C(=O)Nc2cc(C)on2)c2cc(OC)c(OC)cc2c1=O	none
O=C(NC(O)C(=O)c1cccs1)c1ccncc1 (stereo not drawn)	none
Cc1cccc(NC(=O)C(C)N(c2ccccc2)S(C)(=O)=O)c1 (stereo not drawn)	none
COC(=O)CSC1=C(C#N)C(c2cc(OC)ccc2OC)CC(=O)N1 (stereo not drawn)	none
COc1ccc(C(=O)Nc2cccc(NC(=O)c3ccccc3Cl)c2)cc1Br	ST2 inh 59%
Fc1cccc(-c2nnc3n2N=C(c2cccc(Br)c2)CS3)c1	none
Cc1cc(C)nc(NS(=O)(=O)c2ccc(N=Cc3cc(Cl)cc(Cl)c3O)cc2)n1	none
CC1=NN(c2ccccc2)C(=O)/C1=C\c1ccc(N2CCOCC2)cc1	ST2 inh 40%
CC(=O)N1CCC(N2CC[C@H](c3nc4ccccc4s3)C2)CC1	none
O=C(Nc1nccs1)c1ccc2snnc2c1	none
Cc1ccc(C2CC(c3ccc(F)cc3)=NN2c2ccccc2)o1 (stereo not drawn)	ST2 inh 40%
CN(Cc1ccco1)C(=O)c1ccc2c(c1)ncn2C1CCCC1	none
O=S(=O)(NCCOC12CC3CC(CC(C3)C1)C2)c1cc(Cl)ccc1Cl	none
CNC(=O)c1cccnc1N1CCC(N2CCCC(C(=O)N3CCCC3)C2)CC1 (stereo not drawn)	ST2 inh 33%
